Source: PubChem BioAssay (Tox21)
Where “and” joins values, the source holds several entries; their conditions need not be identical. Identical values can stand only once. Inconclusive results are not listed. Entries that show only a call come without a potency. Some compounds were tested as several samples or in several runs, with calls that do not always agree. Calls of active or inactive are those of the source. Unless noted, calls follow the shape of the dose curve; as a rule, active = well fitted curve in the direction sought with a large enough effect in the repeat runs; inconclusive = weak or mixed curves; inactive = no such curve, though single readings can be large; an effect the other way counts as inactive or inconclusive.

What was measured:
[1] = qHTS assay to identify small molecule antagonists of the thyroid receptor (TR) signaling pathway - cell viability counter screen (AID 743064); also: nearly all actives have a fitted effect of over 50% in size; also: potency is read from the fitted curve at half-maximal effect
Outline: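 GH3.TRE-Luc cells, 4 h pre-plating; cpd + T3 1 nM final; 37 °C 23.5 h; CellTiter-Fluor 30 min; fluorescence read.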

[2] = qHTS assay to identify small molecule antagonists of the thyroid receptor (TR) signaling pathway (AID 743065); also: nearly all actives have a fitted effect of over 55% in size; also: potency is read from the fitted curve at half-maximal effect; as to activity, negative = inhibition: series mostly up to about 70 µM
Outline: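 GH3.TRE-Luc rat pituitary cells carrying two TR response elements driving luciferase were plated for 4 h, given compound plus 1 nM T3 (final), and incubated 23.5 h at 37 C. ONE-Glo luminescence measured reporter inhibition; CellTiter-Fluor fluorescence tracked cytotoxicity.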

[3] = system: thyroid hormone receptor (rat, GH3 cells); assay: qHTS assay to identify small molecule agonists of the thyroid receptor (TR) signaling pathway (AID 743066; calls by dose curve)
[4] = qHTS assay to identify small molecule antagonists of the estrogen receptor alpha (ER-alpha) signaling pathway - cell viability counter screen (AID 743074; calls by dose curve; also: nearly all actives have a fitted effect of over 45% in size)
[5] = qHTS assay to identify small molecule antagonists of the estrogen receptor alpha (ER-alpha) signaling pathway using the BG1 cell line - cell viability counter screen (AID 743081);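 also: compound given together with 17beta-estradiol as the ER stimulus; nearly all actives have a fitted effect of over 45% in size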; also: potency is read from the fitted curve at half-maximal effect; as to activity change, negative = cytotoxicity: series mostly up to about 70 µM
Aromatase (Homo sapiens) = Aromatase (Homo sapiens) (UniProt P11511); assay: qHTS assay to identify aromatase inhibitors (AID 743083); also: series mostly up to about 70 µM; nearly all actives have a fitted effect of over 55% in size
Sequence of Aromatase (Homo sapiens) (P11511 whole entry, looked up): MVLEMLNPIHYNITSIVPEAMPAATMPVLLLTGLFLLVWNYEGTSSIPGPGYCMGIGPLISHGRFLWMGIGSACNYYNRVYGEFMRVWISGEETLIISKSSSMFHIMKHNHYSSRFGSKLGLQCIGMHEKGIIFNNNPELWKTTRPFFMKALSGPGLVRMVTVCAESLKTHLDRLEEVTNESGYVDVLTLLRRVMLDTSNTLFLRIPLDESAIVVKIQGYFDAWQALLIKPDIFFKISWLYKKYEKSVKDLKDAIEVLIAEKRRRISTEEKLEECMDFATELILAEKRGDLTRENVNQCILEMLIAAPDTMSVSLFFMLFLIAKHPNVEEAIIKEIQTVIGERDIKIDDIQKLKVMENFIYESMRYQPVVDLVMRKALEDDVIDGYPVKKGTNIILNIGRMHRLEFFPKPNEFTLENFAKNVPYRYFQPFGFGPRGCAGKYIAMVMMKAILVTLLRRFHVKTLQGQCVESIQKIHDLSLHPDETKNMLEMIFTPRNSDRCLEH

[6] = target: Estrogen receptor (Homo sapiens) (UniProt P03372); assay: qHTS assay to identify small molecule agonists of the estrogen receptor alpha (ER-alpha) signaling pathway (AID 743075; calls by dose curve)
Sequence of Estrogen receptor (Homo sapiens) (P03372 whole entry, looked up): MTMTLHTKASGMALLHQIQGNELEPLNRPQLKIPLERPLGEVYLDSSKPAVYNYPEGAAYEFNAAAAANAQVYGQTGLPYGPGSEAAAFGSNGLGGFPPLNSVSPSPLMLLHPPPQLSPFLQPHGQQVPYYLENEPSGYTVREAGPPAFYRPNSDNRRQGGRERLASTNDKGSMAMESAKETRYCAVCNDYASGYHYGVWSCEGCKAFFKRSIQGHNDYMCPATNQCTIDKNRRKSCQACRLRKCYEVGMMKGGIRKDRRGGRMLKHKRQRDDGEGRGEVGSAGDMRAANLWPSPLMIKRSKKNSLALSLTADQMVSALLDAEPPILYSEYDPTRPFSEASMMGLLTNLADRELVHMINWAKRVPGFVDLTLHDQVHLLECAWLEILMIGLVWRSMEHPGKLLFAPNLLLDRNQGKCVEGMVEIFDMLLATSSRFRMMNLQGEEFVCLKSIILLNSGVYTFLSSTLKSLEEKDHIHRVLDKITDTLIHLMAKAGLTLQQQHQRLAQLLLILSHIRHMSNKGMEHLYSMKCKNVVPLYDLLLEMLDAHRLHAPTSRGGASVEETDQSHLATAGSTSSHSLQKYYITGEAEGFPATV

[7] = target: Estrogen receptor (Homo sapiens) (UniProt P03372); assay: qHTS assay to identify small molecule agonists of the estrogen receptor alpha (ER-alpha) signaling pathway using the BG1 cell line (AID 743079); also: nearly all actives have a fitted effect of over 20% in size; also: potency is read from the fitted curve at half-maximal effect
[8] = qHTS assay to identify small molecule antagonists of the estrogen receptor alpha (ER-alpha) signaling pathway using the BG1 cell line (AID 743080; calls by dose curve;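 also: BG1 cells stimulated with 17beta-estradiol alongside compound; series mostly up to about 70 µM; nearly all actives have a fitted effect of over 25% in size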)
Outline: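 BG1-Luc-4E2 cells (endogenous full-length ER-alpha, 4xERE luciferase) hormone-starved 5 days in charcoal-stripped FBS, plated 4,000/well for 24 h, then compound plus 17beta-estradiol for 21.5 h at 37 C; ONE-Glo luminescence read.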

[9] = target: Estrogen receptor (Homo sapiens) (UniProt P03372); assay: qHTS assay to identify small molecule antagonists of the estrogen receptor alpha (ER-alpha) signaling pathway (AID 743069; active = well fitted curve in the direction sought with a large enough effect in the signal ratio in the repeat runs, not every such curve was filed as active; the % refers to the signal ratio)
Outline: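 Screening used a UAS-driven beta-lactamase reporter integrated into HEK293 cells expressing ER-alpha, stimulated with 17beta-estradiol alongside test compounds over 18 hr at 37C; signal came from LiveBLAzer B/G FRET fluorescence.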

SMILES: COC(C)(C)CCO
- Potency [1]: inactive
- Potency [2]: inactive
- Potency [3]: inactive
- Potency [4]: inactive
- Potency [5]: inactive
- Potency (Aromatase (Homo sapiens)): inactive

SMILES: CCOc1ccc(O)cc1
- Potency [1]: inactive
- Potency [2]: inactive
- Potency [3]: inactive
- Potency [4]: inactive
- Potency [6]: inactive
- Potency [7]: inactive
- Potency [5]: inactive
- Potency (Aromatase (Homo sapiens)): inactive

SMILES: CCCCC/C=C\C/C=C\CCCCCCCC(=O)NC(C)c1ccccc1 (configuration not stated)
- Potency [1]: inactive
- Potency [2]: inactive
- Potency [3]: inactive
- Potency [4]: inactive
- Potency [6]: inactive
- Potency [7]: inactive
- Potency [8]: inactive
- Potency [5]: inactive

SMILES: COc1ccc(C)cc1[N+](=O)[O-]
- Potency [1]: inactive
- Potency [2]: inactive
- Potency [3]: inactive
- Potency [4]: inactive
- Potency [5]: inactive
- Potency (Aromatase (Homo sapiens)): inactive

SMILES: CCCCOC(=O)CCCCCCCC(=O)OCCCC
- Potency [1]: inactive
- Potency [2]: inactive
- Potency [3]: inactive
- Potency [4]: inactive
- Potency [5]: inactive
- Potency (Aromatase (Homo sapiens)): inactive

SMILES: CCOC(=O)Cc1cccc2ccccc12
- Potency [1]: inactive
- Potency [2]: inactive
- Potency [3]: inactive
- Potency [4]: inactive
- Potency [6]: inactive
- Potency [7]: inactive
- Potency [5]: inactive
- Potency (Aromatase (Homo sapiens)): inactive

SMILES: CC(C)(COC(=O)c1ccccc1)COC(=O)c1ccccc1
- Potency [1]: inactive
- Potency [2]: inactive
- Potency [3]: inactive
- Potency [4]: inactive
- Potency [5]: inactive
- Potency (Aromatase (Homo sapiens)): inactive

SMILES: COc1ccc(C(=O)Nc2nc3ccccc3c(NCc3ccccc3)c2C#N)cc1
- Potency [1]: inactive
- Potency [2]: inactive
- Potency [3]: inactive
- Potency [4]: inactive
- Potency [6]: inactive
- Potency [5]: inactive

SMILES: Nc1cc(C(=O)O)c(O)c(S(=O)(=O)O)c1
- Potency [1]: inactive
- Potency [2]: inactive
- Potency [3]: inactive
- Potency [4]: inactive
- Potency [5]: inactive
- Potency (Aromatase (Homo sapiens)): inactive

SMILES: CCCCCCCCCCCc1ccccc1
- Potency [1]: inactive
- Potency [2]: inactive
- Potency [3]: inactive
- Potency [9]: inactive
- Potency [6]: inactive
- Potency [7]: inactive
- Potency [8]: inactive
- Potency [5]: inactive
- Potency (Aromatase (Homo sapiens)): inactive

SMILES: Brc1c2ccccc2c(Br)c2ccccc12
- activity change, negative = cytotoxic [1]: 6.61% [at 8.44 µM] (inactive)
- activity, negative = inhibition [2]: 5.77% [at 8.44 µM] (inactive)
- activation [3]: 0.426% [at 8.08 µM] (inactive)
- activity, negative = inhibition [9]: 17% [at 6.71 µM] (inactive)
- activity, negative = cytotoxicity [4]: 9.03% [at 6.72 µM] (inactive)
- activation [7]: -3.1% [at 8.47 µM] (inactive)
- activity change, negative = cytotoxicity [5]: 5.65% [at 8.47 µM] (inactive)

SMILES: CCCCCCCC#N
- Potency [1]: inactive
- Potency [2]: inactive
- Potency [3]: inactive
- Potency [5]: inactive

SMILES: OCCN1CCN(CCCN2c3ccccc3C=Cc3ccccc32)CC1
- Potency [1]: 6.68 µM (active) and 7.5 µM (active)
- Potency [2]: 11.9 µM (active) and 26.6 µM (active)
- Potency [3]: inactive
- Potency [4]: inactive
- Potency [6]: inactive
- Potency [7]: inactive
- Potency [8]: inactive
- Potency [5]: 10.6 µM (active) and inactive
- Potency (Aromatase (Homo sapiens)): inactive

SMILES: Brc1c2ccccc2cc2ccccc12
- Potency [1]: inactive
- Potency [2]: inactive
- Potency [3]: inactive
- Potency [4]: inactive
- Potency [7]: 30.9 µM (active)
- Potency [5]: inactive

SMILES: Cc1cc(N)c2cc(NC(=O)Nc3ccc4nc(C)cc(N)c4c3)ccc2n1
- Potency [1]: 29.8 µM (active)
- Potency [2]: 29.8 µM (active)
- Potency [3]: inactive
- Potency [4]: inactive
- Potency [5]: inactive
- Potency (Aromatase (Homo sapiens)): inactive

SMILES: CC1CCC(=O)C1=O (configuration not stated)
- Potency [1]: inactive
- Potency [2]: inactive
- Potency [3]: inactive
- Potency [4]: inactive
- Potency [6]: inactive
- Potency [7]: inactive
- Potency [5]: inactive
- Potency (Aromatase (Homo sapiens)): inactive

SMILES: CC(=O)NO
- Potency [1]: inactive
- Potency [2]: inactive
- Potency [3]: inactive
- Potency [4]: inactive
- Potency [5]: inactive
- Potency (Aromatase (Homo sapiens)): inactive

SMILES: CCCCCCCCCCCC(=O)OC[C@@H](O)[C@H]1OC[C@H](OCCO)[C@H]1OCCO
- Potency [1]: inactive
- Potency [2]: inactive
- Potency [3]: inactive
- Potency [4]: inactive
- Potency [6]: inactive
- Potency [7]: inactive
- Potency [5]: inactive

SMILES: OC[C@H]1O[C@@H](OCCc2ccc(O)cc2)[C@H](O)[C@@H](O)[C@@H]1O
- Potency [1]: inactive
- Potency [2]: inactive
- Potency [3]: inactive
- Potency [9]: inactive
- Potency [6]: inactive
- Potency [7]: inactive
- Potency [8]: inactive
- Potency [5]: inactive
- Potency (Aromatase (Homo sapiens)): inactive

SMILES: Nc1ccccc1S(=O)(=O)c1ccccc1
- Potency [1]: inactive
- Potency [2]: inactive
- Potency [3]: inactive
- Potency [4]: inactive
- Potency [5]: inactive

SMILES: c1ccc(C(O[C@H]2CCCN(CCc3ccc4c(c3)OCO4)C2)c2ccccc2)cc1
- Potency [1]: 29.8 µM (active)
- Potency [2]: 26.6 µM (active)
- Potency [9]: inactive
- Potency [4]: inactive
- Potency [6]: inactive
- Potency [7]: inactive
- Potency [8]: inactive
- Potency [5]: inactive

SMILES: O=C(OCCc1ccccc1)c1ccccc1
- Potency [1]: inactive
- Potency [2]: inactive
- Potency [3]: inactive
- Potency [9]: inactive
- Potency [6]: inactive
- Potency [7]: 24.3 µM (active)
- Potency [5]: inactive
- Potency (Aromatase (Homo sapiens)): inactive

SMILES: O=C(O)c1nc(Cl)c(Cl)c(Cl)c1Cl
- Potency [1]: inactive
- Potency [2]: inactive
- Potency [3]: inactive
- Potency [4]: inactive
- Potency [5]: inactive

SMILES: CCCCCCc1ccc(-c2ccc(C#N)cc2)cc1
- Potency [1]: inactive
- Potency [2]: inactive
- Potency [3]: inactive
- Potency [4]: inactive
- Potency [5]: inactive

SMILES: CCOC(=O)COC(=O)c1cc(Oc2ccc(C(F)(F)F)cc2Cl)ccc1[N+](=O)[O-]
- Potency [1]: inactive
- Potency [2]: inactive
- Potency [3]: inactive
- Potency [4]: inactive
- Potency [5]: inactive

SMILES: CC(COCCO)OCCO (configuration not stated)
- Potency [1]: inactive
- Potency [2]: inactive
- Potency [3]: inactive
- Potency [4]: inactive
- Potency [5]: inactive
- Potency (Aromatase (Homo sapiens)): inactive

SMILES: ClCCOCCOCCCl
- Potency [1]: inactive
- Potency [2]: inactive
- Potency [3]: inactive
- Potency [4]: inactive
- Potency [6]: inactive
- Potency [7]: inactive
- Potency [8]: inactive
- Potency [5]: inactive
- Potency (Aromatase (Homo sapiens)): inactive

SMILES: CCc1cc(C2=C(C(=O)O)N(c3ccccc3C(F)(F)F)S(=O)(=O)c3ccccc32)cc2c1OCO2
- Potency [1]: 2.41 µM (active)
- Potency [2]: inactive
- Potency [3]: inactive
- Potency [4]: inactive

SMILES: O=C(NCCO[N+](=O)[O-])c1cccnc1
- Potency [1]: inactive
- Potency [2]: inactive
- Potency [3]: inactive
- Potency [4]: inactive
- Potency [5]: inactive
- Potency (Aromatase (Homo sapiens)): inactive
